SW480 rerep = DNA re-replication induction in SW480 cells. SW480 DNA re-replication, Hoechst DNA content imaging, 48 h. Potency, µM (highest dose often 46.1 µM), inactives show top-dose re-replication activation, most hits filed as activators. hit rate 1.8% among 340,000. AID 624297; also: potency is read from the fitted curve at half-maximal effect; % of control where 0% means no effect; nearly all actives have a fitted effect of over 55% in size
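Readout is total intensity of Hoechst-stained nuclei, excited at 405 nm and collected at 500-530 nm. Compound treatment lasted 48 hr at 37 C in 5% CO2 before staining.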
S2 tox = cell viability loss in ATXN counter-screen | hit rate 0.49% among 400,000 | AID 651635 | S2 cells (HEK-293 line with an ATXN2-luciferase reporter) viability, CellTiter-Fluor protease fluorescence, 24 h | Potency, µM (titrated, usually from 56.7 µM), hits mostly cytotoxic; also: potency is read from the fitted curve at half-maximal effect; nearly all actives have a fitted effect of over 40% in size
ATXN2 expr inh = ATXN2 expression inhibition. Potency, µM (highest dose often 57 µM), for the others: at the highest dose activity change, negative = inhibition, actives largely listed as inhibitors. HEK-293 ATXN2-luciferase reporter, luminescence, 24 h. hit rate 0.72% among 360,000. AID 1745845; also: potency is read from the fitted curve at half-maximal effect; % is scaled to controls: 0 for no effect and ±100 for the full control effect; nearly all actives have a fitted effect of over 55% in size
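qHTS (up to 57 uM final) was run with 24 h compound exposure of reporter cells at 37 °C. Each well was multiplexed: SteadyGlo luminescence measured ATXN2-luciferase expression after a fluorogenic Gly-Phe-AFC viability readout (25 uM final).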
IL1B secr inh = inhibitors of inflammasome signaling (IL-1 beta secretion); THP-1 LPS/ATP IL-1B secretion, AlphaLISA, 16 h; stronger effect = lower value; activity change, % at 57.5 µM; hit rate 4.7% among 360,000; in the data active = activity change below about -50%; inconclusive = mostly about -30% to -49%; also: % is scaled to controls: 0 for no effect and ±100 for the full control effect
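THP-1 cells pretreated 1 hr with compounds (up to 57.5 uM final), then stimulated with LPS (250 ng/mL final) plus ATP (1.25 mM final); secreted IL-1B measured by AlphaLISA after 16 hr, decreased signal indicating inhibition.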
PINK1 expr mod = modulators of PINK1 expression. PINK1 immunofluorescence, high-content cytometry, 24 h. Potency, µM (series often up to 76.6 µM), for inactives: at the top dose activation (PINK1 increase), most hits filed as activators. hit rate 0.2% among 410,000; active = well fitted activation curve with a large enough effect; inconclusive = small, poorly fitted or top-dose-only effect; cell line not stated here; also: potency is read from the fitted curve at half-maximal effect; % of control where 0% means no effect; nearly all actives have a fitted effect of over 65% in size
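Compound titrations (5 concentrations, 24 h) on a stable cell line; DMSO and CCCP controls. Endpoint: fixed-cell PINK1 immunofluorescence with mitochondrial, cell and nuclear markers, scanned by microplate cytometer.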
MCF10A rereplic = inducers of DNA re-replication in MCF 10A breast cells | MCF 10A DNA re-replication, Hoechst nuclear intensity, 48 h | Potency, µM (top dose mostly 46.1 µM), inactives show top-dose activity, positive = re-replication, usual class: activators | hit rate 2.9% among 350,000 | AID 624296; also: potency is read from the fitted curve at half-maximal effect; % of control where 0% means no effect; nearly all actives have a fitted effect of over 50% in size
* marks the source's active call; other numbers are inactive results; [ ] = another dose, or the depositor's remark. This is a sample that favours compounds with a hit; in the whole collection about 7.1% have one here. Unless noted, calls follow the shape of the dose curve; as a rule, active = well fitted curve in the direction sought with a large enough effect; inconclusive = small, poorly fitted or top-dose-only effect, or another doubt; inactive = no such curve, though single readings can be large; an effect the other way counts as inactive or inconclusive.

For Cc1cccnc1Nc1nc(-c2ccccn2)cs1 the results were SW480 rerep inconclusive, ATXN2 expr inh inconclusive, IL1B secr inh -111*, PINK1 expr mod -1% and MCF10A rereplic 9.2µM*.
For Cc1ccc2nc(NCC(N)=O)nc(-c3ccccc3)c2c1 the results were SW480 rerep 18µM*, IL1B secr inh inconclusive, PINK1 expr mod 0% and MCF10A rereplic inconclusive.
Cc1ccc(-c2c3c(nc4sc(C(N)=O)c(N)c24)CCC3)cc1 was read as SW480 rerep 24%, S2 tox inactive, ATXN2 expr inh 0%, IL1B secr inh -19, PINK1 expr mod -1% and MCF10A rereplic 12µM*.
Screening COc1cccc([C@@H](C)NCCCc2ccccc2Cl)c1 returned ATXN2 expr inh 4%.
For CC(C)C(NC(=O)c1ccccc1)C(=O)N1CCN(C/C=C/c2ccccc2)CC1 (centres undefined) the results were SW480 rerep -18%, S2 tox inconclusive, ATXN2 expr inh 3%, IL1B secr inh -22, PINK1 expr mod -1% and MCF10A rereplic 5%.
Clc1ccc(-c2csc3ncnc(Sc4nnnn4-c4ccccc4)c23)cc1 was read as PINK1 expr mod -1%.
`CCOC(=O)c1sc(NC(=O)CSc2n[nH]c(-c3ccccc3)n2)c(C#N)c1C` gave SW480 rerep 1%, S2 tox inconclusive, ATXN2 expr inh -18%, IL1B secr inh -16, PINK1 expr mod 16µM* and MCF10A rereplic 8.2µM*.
For C=CCN(C)CC/C=C1\c2ccccc2CSc2ccccc21 the results were SW480 rerep 0%[9.22 µM], S2 tox inactive, ATXN2 expr inh -14%, IL1B secr inh -18, PINK1 expr mod 5% and MCF10A rereplic 8%.
Screening O=C(CSC1=Nc2ccccc2N=C(c2ccc(F)cc2)C1)Nc1cccc(C(F)(F)F)c1 returned S2 tox inconclusive, ATXN2 expr inh -36% and PINK1 expr mod 26%.
Screening NC(=O)C(C(=O)/C=C/c1ccc(Cl)cc1)=C1SCCS1 returned SW480 rerep 12%, S2 tox inconclusive, IL1B secr inh -99*, PINK1 expr mod -1% and MCF10A rereplic inconclusive.
For Cc1oc(-c2ccccc2NC(=O)c2ccsc2)nc1CN(C)CC1CC=CCC1 (centres undefined) the results were S2 tox inactive and PINK1 expr mod 0%.
CC(=O)c1c(C)[nH]c(C(=O)Nc2nc(C)cs2)c1C was read as SW480 rerep 1%, S2 tox inactive, ATXN2 expr inh inconclusive, IL1B secr inh -27, PINK1 expr mod 6% and MCF10A rereplic 10%.
For CCc1ccc(CNCc2ccc(OCC(O)CN(C)Cc3ccccc3)cc2)nc1 (centres undefined) the results were SW480 rerep inconclusive, S2 tox inactive, ATXN2 expr inh -33%, IL1B secr inh -60*, PINK1 expr mod 1% and MCF10A rereplic inconclusive.
Screening COc1ccc(CCn2c(=N)c(C(=O)NCC3CCCO3)cc3c(=O)n4ccccc4nc32)cc1 (centres undefined) returned SW480 rerep 10%, IL1B secr inh -15, PINK1 expr mod -2% and MCF10A rereplic 17%.
Screening O=S(=O)(CS(=O)(=O)c1ccccc1)c1ccccc1 returned SW480 rerep -10%, S2 tox inactive, ATXN2 expr inh -4%, IL1B secr inh 3, PINK1 expr mod 4% and MCF10A rereplic -14%.
CCc1nc2c(OCc3ccc(Cl)cc3Cl)cccn2c1N(C)C(=O)CC(C)C was read as S2 tox inactive, ATXN2 expr inh inconclusive, IL1B secr inh -53* and PINK1 expr mod 20%.
`O=C1C=C(c2ccc(O)cc2)C[C@@H](c2ccc(Cl)cc2)C1` gave SW480 rerep -3%[9.22 µM], S2 tox inconclusive, ATXN2 expr inh inconclusive, IL1B secr inh -75*, PINK1 expr mod 7% and MCF10A rereplic inconclusive.
CCC1CN(CC(=O)NCc2n[nH]c3c2CCCCC3)Cc2cc(OC)ccc2O1 (centres undefined) was read as S2 tox inactive and PINK1 expr mod 0%.
Screening COc1ccc(-c2cc(C(=O)Nc3sc4c(c3C#N)CCCC4)no2)cc1OC returned S2 tox inactive, ATXN2 expr inh 4% and PINK1 expr mod 2%.
Screening Cc1ccc(S(=O)(=O)NC(C)(C)CN2CCC(Cc3ccccc3)CC2)cc1 returned SW480 rerep inconclusive, S2 tox inactive, ATXN2 expr inh -26%, IL1B secr inh inconclusive, PINK1 expr mod 40µM* and MCF10A rereplic inconclusive.
CCC(=O)Nc1ccccc1Sc1ncnc2scc(-c3ccccc3)c12 was read as SW480 rerep -2%, S2 tox inactive, ATXN2 expr inh -13%, IL1B secr inh -22, PINK1 expr mod -1% and MCF10A rereplic 1%.
Cc1cc(NC(=O)NCc2ccc3c(c2)CCN3C(=O)c2ccccc2)ccc1Br was read as PINK1 expr mod 0%.
Cc1ccc(C(=O)O)cc1N1C(=O)c2cccc3c([N+](=O)[O-])ccc(c23)C1=O was read as SW480 rerep inconclusive, ATXN2 expr inh inconclusive, IL1B secr inh 0, PINK1 expr mod 8% and MCF10A rereplic 18µM*.
`CC(=O)c1c(N2CCOCC2)nc2ccc(Cl)cc2c1-c1ccccc1` gave SW480 rerep -11%, S2 tox inconclusive, ATXN2 expr inh -7%, IL1B secr inh 0, PINK1 expr mod 2% and MCF10A rereplic 15µM*.
CC(=O)Oc1ccc(C(=O)Nc2cccc(NC(=O)c3ccco3)c2)cc1 was read as SW480 rerep -52%, S2 tox inactive, ATXN2 expr inh 4%, IL1B secr inh -8, PINK1 expr mod 2% and MCF10A rereplic 6.5µM*.
COc1ccc(-c2nc3scc(CCNS(=O)(=O)c4c(C)cc(C)cc4C)n3n2)cc1OC was read as PINK1 expr mod 0%.
For CCN(CC)c1nc(-c2ccccn2)nc(-c2ccccc2)c1C#N the results were SW480 rerep -45%, S2 tox inconclusive, ATXN2 expr inh 4.5µM*, IL1B secr inh inconclusive, PINK1 expr mod 3% and MCF10A rereplic -6%.
Screening O=C(CSc1nc(-c2cccs2)cc(C(F)(F)F)n1)Nc1cc(OCC(F)(F)F)cc([N+](=O)[O-])c1 returned SW480 rerep 2%, S2 tox 16µM*, ATXN2 expr inh inconclusive, IL1B secr inh 11, PINK1 expr mod 2% and MCF10A rereplic inconclusive.

Source: PubChem BioAssay (National Center for Advancing Translational Sciences (NCATS))
